# In the library only some 3.1% were active in any assay of this set; here they are far more common.
# ATG4B inh = ATG4B (human) cysteine protease inhibition; Q9Y4P1; ATG4B cleavage of LC3-PLA2, NBD-HPC fluorescence, 1 h; inhibition, % at 8.33 µM; hit rate 0.51% among 340,000; AID 504462; in the data active = inhibition above about 40%
# UBC13 inh = blocks human UBC13 polyubiquitin chain formation | inhibition, % at 20 µM | hit rate 0.47% among 330,000 | AID 485273 | P61088 | TR-FRET; in the data active = inhibition above about 45%, passing the limit was not always enough
# MEKK2mut PB1 HTS = signal of MEK5 binding to mutant human MEKK2 PB1 domain. bead flow cytometry, Alexa488-MEK5 binding to MEKK2 mutant. percent response, % at 10 µM. hit rate 0.35% among 290,000. AID 1530; in the data active = percent response above about 24%, passing the limit was not always enough
# MEKK2 WT-MEK5 = raises or lowers MEK5 binding to wildtype human MEKK2 PB1 domain; Q9Y2U5; bead flow cytometry, Alexa488-MEK5 binding to MEKK2 WT; actives lie on both sides; binding response (% of control), % at 10 µM; hit rate 1.1% among 290,000; in the data active = binding response below about 67% or above about 130%
# MEKK3 PB1 HTS = MEKK3-MEK5 PB1 interaction, increase or decrease; Q99759; bead-based flow cytometry, Alexa488-MEK5 binding to MEKK3; actives lie on both sides; 0 = blocked by unlabeled MEK5, 100 = vehicle; binding response (% of control), % at 10 µM; hit rate 1.4% among 290,000;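 active = binding response more than 3 SD above or below the average of its plate-row segment, actives on both sides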;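 also: Alexa488 bead fluorescence after subtracting the streptavidin-only scavenger bead signal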
# Target sequence (Q99759 whole entry, looked up): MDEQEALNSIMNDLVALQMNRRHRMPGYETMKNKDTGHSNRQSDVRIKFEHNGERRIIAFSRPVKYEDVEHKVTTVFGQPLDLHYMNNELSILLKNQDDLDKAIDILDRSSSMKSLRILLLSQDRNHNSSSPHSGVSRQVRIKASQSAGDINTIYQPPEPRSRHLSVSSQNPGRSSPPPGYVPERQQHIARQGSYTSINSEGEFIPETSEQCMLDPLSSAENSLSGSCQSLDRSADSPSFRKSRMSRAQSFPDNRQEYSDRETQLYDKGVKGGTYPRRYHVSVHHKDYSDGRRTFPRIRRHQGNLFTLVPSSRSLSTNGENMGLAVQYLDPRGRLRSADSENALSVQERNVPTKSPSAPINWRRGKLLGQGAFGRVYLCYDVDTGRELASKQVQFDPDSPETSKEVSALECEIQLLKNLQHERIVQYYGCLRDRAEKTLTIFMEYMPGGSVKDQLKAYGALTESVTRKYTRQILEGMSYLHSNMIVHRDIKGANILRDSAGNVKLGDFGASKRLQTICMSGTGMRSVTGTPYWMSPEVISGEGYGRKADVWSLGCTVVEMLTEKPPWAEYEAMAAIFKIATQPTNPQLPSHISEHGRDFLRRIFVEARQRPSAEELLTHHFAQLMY
# PREPL inhibitor = human PREPL enzyme inhibition. Q4J6C6. recombinant PREPL, fluorescence polarization activity-based probe. inhibition, % at 5.96 µM. hit rate 0.68% among 320,000; in the data active = inhibition above about 43%
# Numbers stand for hits; - = inactive; . = no result shown; [ ] = dose if it differs, or a comment.
SMILES,ATG4B inh,UBC13 inh,MEKK2mut PB1 HTS,MEKK2 WT-MEK5,MEKK3 PB1 HTS,PREPL inhibitor
O=C(COc1ccc(Cl)cc1)N(Cc1ccc(F)cc1)C1CCS(=O)(=O)C1 (stereo unspecified),-,-,-,-,-,-
COc1cccc(NC(=O)COC(=O)CCC2CCCC2)c1,-,-,.,.,.,-
CC(C)(C)C(=O)/C=c1\s/c(=C\c2ccc(-c3ccc([N+](=O)[O-])cc3)o2)c(=O)n1CC(=O)NC(N)=O,-,-,396,241,-,-
Cc1cccc(C(=O)N/C(=C\c2ccc(C)o2)C(=O)O)c1,-,-,-,-3.0,-,-
CCCN1C/C(=C/c2ccc3c(c2)OCO3)C(=O)/C(=C/c2ccc3c(c2)OCO3)C1,-,-,-,-,136,-
O=C(Nc1ccc2nc(-c3ccco3)c(-c3ccco3)nc2c1)N1CCCCCC1,47,-,-,-,-,75
C=CCN1C(=O)c2ccc(C(=O)NCC(=O)Nc3c(C)cc(C)cc3C)cc2C1=O,-,-,.,.,.,-
CC(C)N1CCc2c(sc(NC(=S)NC(=O)c3ccccc3)c2C#N)C1,-,-,-,-,-,62
Cc1nc(-c2ccccc2)sc1C1(C)CC(c2ccc(OC(F)(F)F)cc2)=NO1 (stereo unspecified),-,-,-,-,-,-
CCN(CC)CCN1CCn2c3c(c4cc(C)ccc42)CCCC31 (stereo unspecified),-,-,-,-,-,52
Cc1ccn2c(C=O)c(-c3ccc(F)cc3)c(C=O)c2c1,-,-,-,-3.0,-,-
CCOC(=O)COc1c(OC)cc(Cl)cc1C1NC(=O)NC(C)=C1C(C)=O (stereo unspecified),-,-,-,-,-,-
N/C(=N\OC(=O)Cc1ccccc1)c1ccccc1Cl,-,-,-,-,-,-
CCn1c(SCC(=O)OC2CCCCC2)nc2ccccc2c1=O,-,-,-,-,-,-
O=C(CCc1nc(-c2ccccc2)no1)NCc1cccnc1,-,-,-,-,-,-
COc1cccc(CN(C)C(=O)CSC(C)C(=O)Nc2cc(C)on2)c1OC (stereo unspecified),-,-,.,.,.,-
C/C(=N\Nc1nc2ccc(Cl)cc2o1)c1ccccc1,-,-,-,-3.0,-,-
CCOc1ccc(/C=C/C2=Cc3c(sc(NC(=O)CSc4n[nH]c(N)n4)c3C#N)C(C)(C)C2)cc1,-,-,-,31.0,-,-
O=C(O)COc1ccccc1/C=N/NC(=O)Cc1ccccc1,-,-,-,-12,-,-
N=C1S/C(=C\c2cccc3ccccc23)C(=O)N1c1ccc(F)cc1,-,-,-,-,144.0,-
CCN(CC)CCN(C(=O)c1cc2ccccc2cc1OC)c1nc2ccc(OC)cc2s1,-,-,26.0,148.0,-,-
CCCCCc1cc(=O)oc2c(C(CCN3CCN(c4ccccc4)CC3)c3ccc(N(C)C)cc3)c(OC)cc(OC)c12 (stereo unspecified),-,-,-,-,-,-
CN(C)[C@@H]1C(=O)C(C(=O)NCN2CCCC2)=C(O)[C@@]2(O)C(=O)C3=C(O)c4c(O)cccc4[C@@](C)(O)C3CC12 (stereo partly specified),.,.,-,26.0[inhibitor],-,.
Cc1ccccc1-n1ncc2c1CC(C)(C)CC2NC(=O)c1snnc1C (stereo unspecified),-,-,-,-,-,-
O=C(N/N=C/c1cccs1)c1cccc(NC(=O)c2ccc(Cl)cc2)c1,.,-,-,-,132,-
Cc1ccnn1CCSCC(=O)O,-,-,-,-,-,-
O=C(CSc1nc2[nH]ncc2c(=O)[nH]1)Nc1ccc(Cl)cc1,-,-,.,.,.,-
CCN(CC)CCNC(=O)c1ccc(NC(=O)Nc2cccc3ccccc23)cc1,-,-,30,140,-,-
Cc1ccc(C(=O)N2CCSC2=S)cc1,-,-,-,-10,-,-
O=C(NCCCN1CCCC1)C1CCN(C(=O)c2cc3sccc3n2Cc2ccc(F)cc2)CC1,-,-,28,168,-,-

# Bioassay records deposited in PubChem BioAssay by several laboratories.
